One assay concerns the target SLC8A3. The assay is described as follows: pooled miR-30 sensor sort-seq; sequence = guide strand. The conditions noted are these: shRNA.
In turn, TTAAATACTGTGTAAAGTCGGT gave a sensor-assay potency score (higher = more potent) of -0.0881.

Consider TTGTAGTCCACATACATGGTCT, for which the sensor-assay potency score (higher = more potent) was -0.435.

TACAAGAGCACGCTGATGCAGA displayed a sensor-assay potency score (higher = more potent) of -0.14.

Take TTTGTATCTGACTTGATTCAAC: the sensor-assay potency score (higher = more potent) was -0.929.

In turn, TATTTGTAGAAGAGCAGTCGTT returned a sensor-assay potency score (higher = more potent) of -0.77.

Regarding TTGATCAGTTTGTCCACCGTAG, the sensor-assay potency score (higher = more potent) is 0.465.

Regarding TTGATCTTGCGAGTCTCTCCGT, the sensor-assay potency score (higher = more potent) is -0.572.

TGATCTTGCGAGTCTCTCCGTC came in with a sensor-assay potency score (higher = more potent) of -0.247.

TTCTGCTGCATGTTTCTTCAGG came in with a sensor-assay potency score (higher = more potent) of -0.419.

In turn, TTTGTAGTCCACATACATGGTC registered a sensor-assay potency score (higher = more potent) of -0.363.

For TTTCTTAATTGTCACCTCCCTC, the sensor-assay potency score (higher = more potent) is -0.959.

A further assay has as its target SLC9A10. The description is as above. The conditions noted are these: shRNA.
On to TAGTCTTTGGTCAAAATCCATA, for which the sensor-assay potency score (higher = more potent) was -1.27.

TTAAGCAGTTTATCTCTCCTAT had a sensor-assay potency score (higher = more potent) of -0.373.

As to TATGATTGACATCATCACCAAA, the sensor-assay potency score (higher = more potent) is -0.934.

As for TTTTTCGTAACAGACAATCTTC, the sensor-assay potency score (higher = more potent) was -0.245.

The values are drawn from the OligoGym collection.
Note: reference of the scale not given here.
